Holding throughout (assay): Primary qHTS to identify gynecologic anti-cancer compounds using libraries of approved drugs and bioactive compounds (AID 1345084); also: nearly all actives have a fitted effect of over 55% in size
One experiment relates to C33A. Conditions: Gynecologic cancer cell panel viability, ATPlite luminescence, 48 h; series mostly up to 57.5 µM. A digest of the protocol: (§1)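 Cells, 1,000 per well, plated 16 h, then exposed 48 h at 37 C to compounds. Viability by ATPlite luminescence after 15 min at room temperature.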
The test system of another experiment is CAOV3. As to conditions: Gynecologic cancer cell panel viability, ATPlite luminescence, 48 h; series mostly up to 57.5 µM. A digest of the protocol: as §1
The next experiment has as its system CASKI. As to conditions: Gynecologic cancer cell panel viability, ATPlite luminescence, 48 h; series mostly up to 57.5 µM. A digest of the protocol: as §1
For another experiment, the system named is Es-2. Conditions: Gynecologic cancer cell panel viability, ATPlite luminescence, 48 h; series mostly up to 57.5 µM. In outline: as §1
The subject of another experiment is HeLa. Conditions: Gynecologic cancer cell panel viability, ATPlite luminescence, 48 h; series mostly up to 57.5 µM. A digest of the protocol: as §1
The next experiment deals with Hek293T. As to conditions: Gynecologic cancer cell panel viability, ATPlite luminescence, 48 h, control line for the selectivity index; series mostly up to 57.5 µM. In outline:
as §1

Another experiment concerns JEG-3. As to conditions: Gynecologic cancer cell panel viability, ATPlite luminescence, 48 h; series mostly up to 57.5 µM. A digest of the protocol:
as §1

The test system of another experiment is OV90. As to conditions: Gynecologic cancer cell panel viability, ATPlite luminescence, 48 h; series mostly up to 57.5 µM. A digest of the protocol: as §1
Another experiment relates to PA-1. Conditions: Gynecologic cancer cell panel viability, ATPlite luminescence, 48 h; series mostly up to 57.5 µM. A digest of the protocol: as §1
The subject of a further experiment is SKOV3. Conditions: Gynecologic cancer cell panel viability, ATPlite luminescence, 48 h; series mostly up to 57.5 µM. A digest of the protocol:
as §1

The next experiment deals with Tov-21-G. Conditions: Gynecologic cancer cell panel viability, ATPlite luminescence, 48 h; series mostly up to 57.5 µM. A digest of the protocol: as §1
Another experiment deals with Tov112D. Conditions: Gynecologic cancer cell panel viability, ATPlite luminescence, 48 h; series mostly up to 57.5 µM. A digest of the protocol: as §1

The results in this text go back to PubChem BioAssay (NCATS).

Each structure is given as a SMILES string. Records with an inconclusive call do not appear. Values without a mark were called inactive. Activity calls are given as the source filed them. Calls follow the shape of the dose curve; as a rule, active = well fitted cell-killing curve with a large enough effect; inconclusive = small, poorly fitted or top-dose-only effect, or effect the other way; inactive = flat fitted curve, though single readings scatter.
Potency is read from the fitted curve at half-maximal effect.

In the case of `COc1cc(C(=O)O)ccc1OC1OC(CO)C(O)C(O)C1O` (stereo not drawn), the Potency result with C33A, with CAOV3, with CASKI, in the experiment on Es-2, with HeLa and in the experiment on Hek293T was “inactive” each time. For the same compound, the Potency entry with JEG-3, with OV90, in the experiment with PA-1, in the experiment with SKOV3, in the experiment on Tov-21-G and in the experiment with Tov112D was “inactive” each time.
As for `O=C(COc1cccc2c(=O)[nH]ccc12)c1ccccc1`, the Potency result in the experiment on C33A, with CAOV3, in the experiment on CASKI, in the experiment on Es-2, with HeLa and with Hek293T was “inactive” throughout. The Potency entry with JEG-3, with OV90, in the experiment on PA-1, in the experiment with SKOV3, in the experiment with Tov-21-G and with Tov112D was “inactive” throughout.
For the compound `O=C(CO)[C@@H](O)[C@H](O[C@@H]1O[C@H](CO)[C@H](O)[C@H](O)[C@H]1O)[C@H](O)CO`, the Potency entry with C33A, in the experiment on CAOV3, in the experiment with CASKI, in the experiment with Es-2, with HeLa and with Hek293T was “inactive” throughout. The Potency result in the experiment on JEG-3, with OV90, in the experiment with PA-1, in the experiment with SKOV3, in the experiment with Tov-21-G and in the experiment on Tov112D was “inactive” each time.
Take `O=C1NC(Cc2ccccc2)C(=O)N2CCCC12` (stereo not drawn): the Potency result in the experiment with C33A, in the experiment with CAOV3, in the experiment on CASKI, in the experiment with Es-2, with HeLa and with Hek293T was “inactive” throughout. Moreover, the Potency result in the experiment on JEG-3, in the experiment with OV90, in the experiment on PA-1, with SKOV3, in the experiment on Tov-21-G and in the experiment with Tov112D was “inactive” throughout.
Consider `O=C(O[C@H]1[C@@H]2C[C@@H]3OC[C@](O)([C@@H]1Cl)[C@H]2C(O[C@@H]1O[C@H](CO)[C@@H](O)[C@H](O)[C@H]1O)O3)c1ccc(O)c(O)c1` (stereo partly drawn), for which the Potency result in the experiment on C33A, with CAOV3, in the experiment on CASKI, in the experiment with Es-2, with HeLa and with Hek293T was “inactive” throughout. In addition, the Potency result in the experiment on JEG-3, with OV90, in the experiment with PA-1, in the experiment on SKOV3, in the experiment with Tov-21-G and with Tov112D was “inactive” each time.
As for `CC(=O)NC1C(OC(C)(C)C2CCC3(C)C=C(C4CCC5C4(C)CC(O)C4OC(C(C)(C)O)CCC45C)CCC3O2)OC(CO)C(O)C1O` (stereo not drawn), the Potency entry in the experiment on C33A, in the experiment on CAOV3, with CASKI, with Es-2, with HeLa and with Hek293T was “inactive” in each case. Besides, the Potency result in the experiment on JEG-3, with OV90, in the experiment with PA-1, in the experiment on SKOV3, in the experiment with Tov-21-G and with Tov112D was “inactive” in each case.
For the compound `O=C(NCC(O)CO)c1ccncc1Nc1ccc(I)cc1F` (stereo not drawn), the Potency result in the experiment with C33A, with CAOV3, in the experiment with CASKI, in the experiment with HeLa, in the experiment with Hek293T and with JEG-3 was “inactive” throughout. For the same compound, the Potency entry in the experiment on PA-1, in the experiment on SKOV3 and in the experiment on Tov112D was “inactive” throughout. Further, the Potency in the experiment on Es-2 was 2000 nM (active); in the experiment on OV90 it was 79.4 nM (active); with Tov-21-G, 1580 nM (active).
As to `CC(=O)O[C@@H]1[C@@H](CO)O[C@@](CO)(O[C@H]2O[C@H](COC(=O)/C=C/c3ccccc3)[C@@H](O)[C@H](O)[C@H]2O)[C@H]1O`, the Potency entry in the experiment with C33A, in the experiment on CAOV3, in the experiment on CASKI, with Es-2, with HeLa and in the experiment on Hek293T was “inactive” in each case. Moreover, the Potency entry in the experiment on JEG-3, with OV90, in the experiment on PA-1, with SKOV3, in the experiment on Tov-21-G and in the experiment on Tov112D was “inactive” throughout.
For the compound `O=C(O)c1cc(I)ccc1NC(=O)[C@H](Cc1ccccc1)NCc1ccccc1`, the Potency result in the experiment with C33A, in the experiment on CAOV3, in the experiment with CASKI, in the experiment with Es-2, in the experiment on HeLa and with Hek293T was “inactive” each time. Moreover, the Potency result in the experiment with JEG-3, in the experiment with OV90, in the experiment on PA-1, in the experiment on SKOV3, in the experiment with Tov-21-G and in the experiment on Tov112D was “inactive” each time.
Take `CC(=O)N1CCc2ccc(O)c(OC3OC(COC4OCC(O)(CO)C4O)C(O)C(O)C3O)c2C1Cc1ccc(O)cc1` (stereo not drawn): the Potency result in the experiment with C33A, in the experiment with CAOV3, in the experiment on CASKI, in the experiment with Es-2, with HeLa and with Hek293T was “inactive” each time. Moreover, the Potency entry with JEG-3, in the experiment on OV90, in the experiment with PA-1, in the experiment with SKOV3, with Tov-21-G and in the experiment with Tov112D was “inactive” each time.
Regarding `CC(=O)c1ccc(O[C@@H]2O[C@H](CO)[C@@H](O)[C@H](O)[C@H]2O)cc1`, the Potency result in the experiment on C33A, in the experiment on CAOV3, with CASKI, in the experiment with Es-2, in the experiment with HeLa and with Hek293T was “inactive” throughout. The Potency result with JEG-3, in the experiment on OV90, in the experiment on PA-1, with SKOV3, with Tov-21-G and in the experiment on Tov112D was “inactive” throughout.
Take `COc1cc(O)c([C@@H](CC(=O)N2CC(C)CC(C)C2)c2ccc3c(c2)OCO3)c(OC)c1` (stereo partly drawn): the Potency result in the experiment with C33A, in the experiment on CAOV3, in the experiment with CASKI, with Es-2, with HeLa and in the experiment on Hek293T was “inactive” throughout. For the same compound, the Potency result in the experiment on JEG-3, in the experiment on OV90, in the experiment with PA-1, in the experiment with SKOV3, in the experiment with Tov-21-G and in the experiment on Tov112D was “inactive” in each case.
Regarding `COc1ccc(CCO[C@@H]2O[C@H](CO[C@@H]3OC[C@H](O)[C@H](O)[C@H]3O)[C@@H](O)[C@H](O)[C@H]2O)cc1`, the Potency entry in the experiment with C33A, in the experiment on CAOV3, in the experiment on CASKI, in the experiment with Es-2, in the experiment on HeLa and with Hek293T was “inactive” throughout. Moreover, the Potency entry in the experiment on JEG-3, in the experiment with OV90, in the experiment on PA-1, in the experiment on SKOV3, with Tov-21-G and with Tov112D was “inactive” throughout.
On to `O=C(Nc1ccc(-c2ccncc2)cc1)N[C@H](CO)c1ccccc1`, for which the Potency entry in the experiment with C33A, in the experiment on CAOV3, with CASKI, in the experiment on Es-2, in the experiment on HeLa and with Hek293T was “inactive” in each case. For the same compound, the Potency entry in the experiment with JEG-3, with OV90, with PA-1, in the experiment on SKOV3, with Tov-21-G and with Tov112D was “inactive” in each case.
